The values below come from PubChem BioAssay AID1508600 (Functional Genomics Laboratory (NCATS/FGL), 2020).

Out of some 53,000 sequences screened, about 3,700 (7%) were called active. The sample as a whole holds a higher share of actives than the screen did. Unmarked numbers belong to inactive results.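 Rule for the calls: active = gene knockdowns whose robust z-score for IL-1 alpha signal is at least 2 or at most -2, so actives lie on both sides; inactive = the rest.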

The nature of the test: Components of the Cytosolic LPS Sensing Pathway: Gene Identification via Genome-wide siRNA Screen.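 Note: robust z of the log signal after scaling to non-targeting control siRNA wells of the plate.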 The settings on record: RAW264.7 macrophages, IL-1a HTRF, actives lie on both sides, screened at 100 nM (by protocol), cells primed 5 h with Pam3CSK4 first. The method, boiled down: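 Supernatant IL-1a by HTRF from RAW264.7 cells primed with Pam3CSK4 (5 hours) and transfected with LipidA (24 hour) after 48h siRNA knockdown at 100 nM; cell viability checked with CellTiter-Glo.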
(In general: TR-FRET usually uses a lanthanide donor and a delayed reading to cut background.)
Consider GGAGCCAGUCCAAAUUGCATT against Il13ra1, for which the z-score was 0.561.
As for GGAGGUGGAACAAAUAUUUTT against Emc6, the figure is 0.361.
The same measure for GCUCCAGAUGUUCAGAGCUTT against Fbxo9: -2.43 (active); for GAAAAACUGCUGUUUUGGATT against Ly6g6d: 1.87.
The same measure for GGAACAACUUGAUACCUCUTT against Trim44: -0.89; for GGAAUAAUCCCAGAAUCAGTT against Stard6: 0.0758.
For GCGGUCAAAUGCAACAAACTT against Fabp5, the z-score is -0.33.
The same measure for GGUGGUAAUUGGUGUGGCATT against Slc9b2: -0.188; for GGACAGUUAAUGUUUCUGUTT against Clptm1l: 0.254; for CGAUGAGAGUCCACUCCCATT against Cox18: -3.19 (active).
As for GGUUGUUCACUAGGUCACUTT against Creg2, the figure is 0.591; as for GCUGACAAAACUGCUAAACTT against Ctnnb1, 0.948; as for GGAAGUGGUGGCCAUCAAGTT against Stk25, 1.08.
As for GGGCAAUUCUAUCAAAGAGTT against Gps1, the figure is -2.14 (active); as for CCUCACUGUGGUAACAUUATT against Olfr452, 1.84; as for GGAACUUACACAUUUGUUCTT against Tnfsf13b, -1.11.
In the case of GGCUGAGUUAUUUGUGACATT against Syt13, the z-score is -1.41.
As for GCUCGUGUCAGAACCGAUGTT against Rwdd3, the figure is 2.39 (active); as for GGAUUUGUUCAAAUAACAGTT against Lsm14a, -0.664; as for GGCUACAAGGAGAAGUUUGTT against Traf3, 2.02 (active).
Regarding CGGUGAAAGACUUCAGUAUTT against Ppfibp1, the z-score was 0.578.
As for GGCAUGUUGAUGGGAAUUUTT against Srp9, the figure is 0.536.
The same measure for GCGUGCAUAUAUCCAAUGCTT against Tardbp: 1.36; for GGCAAUAACAUUCGGUAUUTT against Snrpd1: -2.29 (active).
The same measure for CGAAAUUUAACUUGAACAGTT against Toporsl: 0.659; for CGAUCGAUAAAUGUAAUGATT against Heatr5a: -0.0662.
As to GGAAAUAUUGAUGCUGCUGTT against Ttc39a, the z-score was 1.09.
In the case of GAUGGACAAACGGAAGUGCTT against Iapp, the z-score was 0.322.
The same measure for CGACAGAGUGAAAAUUAAGTT against Setd3: -0.937; for GCUUAGAUCUUACCCACCCTT against Ptcra: 2.52 (active); for GCAUAUGACACCGUAUCAGTT against Gprc5d: 0.914.
As for GCCCUCGGACUGAAAACAATT against Chrm5, the figure is -0.227.
With GGGUCUUUGUACAGAUUGCTT against Olfr275, the z-score is 0.0844.
The same measure for GGGAAGUUGUCUGACUAUUTT against Cyc1: 0.225; for GCCUCUAUCUGUACUCUGGTT against Pdk2: -0.944.
GGAGAUGCUGUUCUUUCCGTT against Casc3: the z-score is -1.18.
As for CCCUAAGCUCUGUUCCCAGTT against Olfr371, the figure is -0.561.
The same measure for CCGGAUGGGAAUCGCUAAATT against Slc22a13b: 2.17 (active); for GGCAAGGCUACUACUUGCATT against Fgf14: -0.117.
As to GGUACACAUGAGACAAUAUTT against Whamm, the z-score is -2.18 (active).
The same measure for GCCAACGCACAUAAUAAAGTT against Ndufa13: 0.245; for GGAGGAAGUUGAAAAUGAATT against Myom2: 0.157; for GGCUUUCUUCAGUUUUGUCTT against Slc33a1: -1.37.
Take GGUGGAGAAGAGUUUCUGCTT against Gpr132: the z-score was 0.375.
As to GCCCAUUGUUACCUUGUACTT against Klb, the z-score was -2.06 (active).
With GCAGUACAUAGGACAAUACTT against Ccdc97, the z-score was 0.0835.
The same measure for GGUGCAUUUUCUAGAAUCATT against Usp45: 0.933; for GGGUUUCUGUGAGAGACAATT against Ube2f: 1.01; for GGCAGCAGAGAAGAAAGCCTT against Pld3: -3.16 (active).
As for GGCAAUGAUGAUCUCCUCUTT against Htra3, the figure is 0.434.
The same measure for GAGUAUCAUUUCCUGUUUUTT against Olfr389: -0.395.
In the case of GCUGGCUAUACUUUACAACTT against Prkg1, the z-score is 2.11 (active).
As for “GGACUACCAUCGACCUUCATT against Nek2”, the figure is 1.15.
As for GGCACAUACGCUAUGAAGCTT against Prl2c5, the figure is -0.0959; as for “CCCUGGCUGAGUGCUUUGUTT against Olfr199”, 0.887; as for GGUUAUCAGUUGCAUUGUUTT against Gpr37l1, 0.809.
As for GGUAGCUAUUAAAGAAUCCTT against AW209491, the figure is 1.12.
Consider GCACUAGAAGUGUCUUUUCTT against Cdhr1, for which the z-score is 2.17 (active).
As for GGAGUUUGCCAGUGAAUUUTT against Ptpn22, the figure is -0.603; as for GGAUCUCGAAGUUACUGCATT against Dnajc5b, 1.77.
As for CCCUGUUGAUGAACAAAUCTT against Ddt, the figure is -0.262; as for GGGAAAAUUCCAGAAUCGCTT against Musk, 0.315; as for GGUGUUUGUUCGGAAGCUCTT against Pes1, -0.345.
As to GGCAAAGUUGCCAGAUGAATT against Mettl23, the z-score was 2.42 (active).
The same measure for GGUUUGCCUAUUUUUUCUUTT against Trmt10c: 1.9; for GGACGUGACUCUCAUCAUCTT against Atp2b3: 0.929; for CCAUUUAAGUGUGUGUUAATT against Rbmx: 0.475.
As for “GGAAAAGGAAACCCAGAGCTT against Tdg”, the figure is -2.4 (active); as for GGGAGAAUCUAACUAAGCCTT against Sirt7, 0.383.
